TRHR agonist – agonists of human TRH receptor | 360,000 tested, 0.18% active | TRHR cells, calcium flux fluo-8, FDSS agonist mode | activation, % at 2 µM | AID 493084 | P34981; also: 0% is about no effect
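Read-out: compound-evoked intracellular calcium rise in TRHR cells, fluo-8 dye, kinetic FDSS fluorescence at 1 s/cycle following a 10-cycle baseline. Cells cultured overnight before dye loading (30 min–1.5 h, RT).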
D1 antag – antagonists of human D1 dopamine receptor. P21728. HEK293 TREx D1 cells, calcium flux, dopamine EC80; active compounds read low. activity change, negative = inhibition, % at 10 µM. 360,000 tested, 3.2% active; in the data active = activity change below about -30%; also: % is scaled to controls: 0 for no effect and ±100 for the full control effect
Target sequence (P21728 whole entry, looked up): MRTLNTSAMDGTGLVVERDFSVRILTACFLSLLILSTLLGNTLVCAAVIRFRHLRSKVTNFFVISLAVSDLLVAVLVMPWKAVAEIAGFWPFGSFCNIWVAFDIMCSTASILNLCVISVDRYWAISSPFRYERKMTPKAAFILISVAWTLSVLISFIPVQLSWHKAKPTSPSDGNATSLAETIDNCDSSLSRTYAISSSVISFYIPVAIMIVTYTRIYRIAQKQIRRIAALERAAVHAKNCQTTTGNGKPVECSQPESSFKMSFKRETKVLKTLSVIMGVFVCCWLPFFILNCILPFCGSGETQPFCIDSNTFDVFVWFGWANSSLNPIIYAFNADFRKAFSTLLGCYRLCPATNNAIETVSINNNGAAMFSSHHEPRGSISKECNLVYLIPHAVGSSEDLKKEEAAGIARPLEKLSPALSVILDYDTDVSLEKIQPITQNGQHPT
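HEK293 T-REx cells expressing inducible, force-coupled D1 receptor; no-wash Ca dye, 30–90 min RT. Cmpd → 180 s read at 1 Hz → EC80 DA → 180 s read.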
TRHR PAM – allosteric enhancers of human TRH receptor; TRHR cells, fluo-8 calcium fluorescence, EC20 TRH enhancement; enhancement, % at 2 µM; 360,000 tested, 0.66% active; AID 493056; in the data active = enhancement above about 30%; also: 0% is about no effect
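Enhancer read-out: after compound pinning and an initial kinetic agonist-mode read, an EC20 of TRH (10 nM final) was injected and fluo-8 calcium signal (Ex 480/Em 530) followed at 1 s/cycle for 100 cycles in TRHR-expressing cells.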
D1 agonist – agonists of human D1 dopamine receptor; P21728; HEK293 T-REx D1 cells, calcium flux, agonist mode; activation, % at 2 µM; 360,000 tested, 1% active; also: 0% is about no effect
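Inducible HEK293 T-REx D1 cells, force-coupled to calcium signalling, were plated at 4000 cells/well with tetracycline and held overnight at 30 C. After no-wash calcium dye loading, compound-evoked calcium rise over 180 s flagged agonists.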
D1 PAM – human D1 dopamine receptor positive modulation. P21728. HEK293 TREx D1 cells, calcium flux, dopamine EC20 potentiation. potentiation, % at 10 µM. 360,000 tested, 0.036% active. AID 504651; in the data active = potentiation above about 30%; also: 0% is about no effect
* = called active by the depositor; . = not tested or not shown; ! = not confirmed by another sample. This is a sample that favours compounds with a hit; in the whole collection about 4.7% have one here. Rule as the data show it, unless noted: active = activation above about 30%; inactive = the rest.

SMILES | TRHR agonist | D1 antag | TRHR PAM | D1 agonist | D1 PAM
CCOC(=O)CCSc1nc2c(c(C(F)(F)F)c1C#N)CCC2 | 0 | -38* | -4 | -1 | 4
COc1cccc(NC(=O)Cc2cccs2)c1 | 0 | -14 | -3 | 4 | -4
Cc1ccnc(NS(=O)(=O)c2ccc(NC(=O)C3CC=CCC3C(=O)O)cc2)n1 (centres undefined) | 0 | -89* | 1 | 2 | 1
O=C(NCCOCCO)C(=O)Nc1c2c(nn1-c1ccc(F)cc1)CSC2 | 0 | . | -3 | -2 | -1
COc1ccccc1NC(=O)c1nn(C)c2c1CS(=O)(=O)c1ccccc1-2 | 0 | 8 | 10 | 3 | -3
Cc1cccc(NC(=O)CCCCCn2c(=O)[nH]c3ccsc3c2=O)c1 | -1 | 3 | 2 | 0 | 1
COc1ccc(OC)c(N/C(N)=N/c2nc(C)cc(C)n2)c1 | 1 | -26 | 3 | 3 | -7
O=c1n(Cc2ccc(F)cc2Cl)c2ccccc2c2nc(-c3ccccc3)nn12 | 1 | 6 | -5 | 1 | 0
CCOc1cc(CNCc2ccccc2)ccc1OCc1ccc(Cl)cc1 | 4 | -20 | 12 | 35* | 3
CN(c1ccccc1)S(=O)(=O)c1nnc(NC(=O)C2CCCCC2)s1 | 0 | -37*! | -1 | 7 | -5
COc1ccc(-c2noc(COc3cc(C)ccc3C)n2)cc1OC | 2 | 5 | -18 | 47* | -2
COc1ccc(NS(=O)(=O)c2cc3[nH]c(=O)c(=O)[nH]c3cc2C)cc1Cl | 1 | 6 | 19 | 0 | 1
O=c1[nH]c(SCc2cccc(Cl)c2)nc2c1CCC2 | 0 | -16 | -8 | 6 | 2
CN(C)CCNC(=O)C(=O)NCC(c1cccnc1)N1CCN(c2ccccc2)CC1 (centres undefined) | 0 | -33* | 8 | 5 | -4
CCC(Sc1nnc2c3ccccc3n(C)c2n1)C(=O)Nc1nnc(C(C)C)s1 (centres undefined) | -1 | -13 | -22 | -1 | -3
Cc1cc2[nH]c(=O)cc(-c3ccccc3)n2n1 | 0 | -5 | -8 | 3 | 4
Cc1ccc(NC(=O)C2CCN(S(=O)(=O)c3ccc4[nH]c5c(c4c3)CCCCC5)CC2)cc1 | 0 | -20 | 4 | 3 | -3
O=C(CSc1nc2c([nH]c3ccccc32)c(=O)n1-c1ccc(F)cc1)N1CCc2ccccc21 | 0 | -45* | 9 | 2 | -4
CCOc1ccc(NC(=O)C(Cc2ccccc2)NS(=O)(=O)c2ccc3c(c2)oc(=O)n3C)cc1 (centres undefined) | 1 | -20 | 5 | 5 | -1
CC1=C(c2ccc(C)c(C)c2)S(=O)(=O)N=C1N1CCC(C(=O)NCCc2ccc(Cl)cc2)CC1 | 0 | -23 | 6 | 10 | -7
O=C(CSc1ccccc1)Nc1cccc(S(=O)(=O)N2CCCC2)c1 | -1 | -32* | 4 | 5 | -2
Cc1ccc(C(=O)N/N=C/c2c(O)ccc3ccccc23)cn1 | 29 | 3 | 2 | 30 | -2
CCOc1ccc(CNC(=O)c2cnc3sc(N4CCCCCC4)nn3c2=O)cc1OC | 0 | -16 | 1 | 0 | -5
N#CC(C#N)=C1C=CC=CN1/C(=C\c1ccco1)C(=O)c1ccccc1 | 0 | -75* | -7 | 0 | -7
CC(=O)Nc1cc(C(=O)NCc2ccc(F)cc2)ccc1Sc1ccc(C)cc1 | -1 | -39* | 5 | -3 | -1
SMILES | TRHR agonist | D1 antag | TRHR PAM | D1 agonist | D1 PAM
O=C(CC1CCCC1)Nc1cccc(Br)c1 | 0 | -38* | -4 | 3 | -7
CC(C)c1ccc(Cc2cnc(NC(=O)c3ccc4c(c3)CC(c3ccccc3)OC4=O)s2)cc1 (centres undefined) | 0 | 7 | -7 | 0 | 2
Cc1ccc(NS(=O)(=O)c2ccc(NC(=O)C3CCCO3)cc2)cc1 (centres undefined) | -1 | 0 | 10 | 39* | -4
Cc1cc(C)n(CCNC(=O)c2cc(COc3c(F)cccc3F)on2)n1 | 0 | 9 | -2 | 4 | 5
COc1ccccc1-c1nc(SCC(=O)NCc2ccccc2)c2c(=O)n(C)c(=O)n(C)c2n1 | 0 | -8 | 1 | -1 | 0
CCOc1ccc2oc(=O)cc(CN3CCN(c4ccc(Cl)cc4)CC3)c2c1 | 0 | 37 | -2 | 3 | 4
Cc1ccc(NC(=O)CN(C)C(=O)c2ccc(C(F)(F)F)cc2)cc1 | 0 | -32* | 3 | -1 | -1
CC(C)(C)c1ccc(NC(=O)C2=CC=CN3CCS(=O)(=O)N=C23)cc1 | 0 | -8 | 6 | 3 | 0
N#CC(C#N)=C(N)CSc1cccc[n+]1[O-] | 0 | 6 | 35* | 2 | 4
CC(C)CCC1(CCNC(C)c2cccs2)CCOC(C)(C)C1 (centres undefined) | 0 | -36* | 4 | 3 | -1
O=C1C(=O)N(C2CCN(S(=O)(=O)c3ccccc3)CC2)CCN1Cc1ccccc1 | 0 | -4 | -2 | 3 | -3
O=C(NCC1OCCc2ccccc21)c1ccc(NC(=O)c2ccccc2Cl)cc1 (centres undefined) | 1 | -37* | -2 | 12 | -4
Cc1ccc(-c2nc(-c3cccs3)c(-c3cccs3)[nH]2)cc1 | -1 | -33* | -6 | 4 | -3
Cc1cccn2c(=O)nc(SCC(=O)c3ccccc3)nc12 | 0 | -57* | 2 | -2 | -5
CCc1ccc(-n2c(N3CCN(c4cccc(C)c4C)CC3)nc3ccccc3c2=O)cc1 | 0 | 16 | -2 | 1 | 0
O=C(COC(=O)CNC(=O)c1ccc(Br)cc1)Nc1nnc(-c2ccccc2)o1 | 0 | -38* | -4 | 5 | 0
CCOc1ccc(NC(=O)CN2CCN(CC(=O)Nc3ccc(Cl)c(C(F)(F)F)c3)CC2)cc1 | 1 | -17 | 36* | 10 | -2
CCN1CCN(c2nc3ccccn3c(=O)c2/C=C(\C#N)S(=O)(=O)c2ccccc2)CC1 | 2 | -66* | 1 | 2 | -5
CCOC(=O)c1scc(-c2ccc(C)cc2)c1S(=O)(=O)Nc1ccc(OC)c(Cl)c1 | -1 | -3 | 0 | 10 | -6
O=C(Nc1cccc(Cl)c1)Nc1ccccc1OCc1cc(=O)n2ccccc2n1 | 0 | -2 | 4 | 0 | -3
CC(=O)Nc1cccc(C(=O)OCC(=O)c2ccccc2Cl)c1 | 0 | -19 | -3 | 3 | -6
